POLB inh: blocks human DNA polymerase beta activity. P06746. Pol beta primer extension/strand displacement, fluorescence kinetic. Potency, µM (doses to about 114 µM), usual class: inhibitors. actives 1.3% (n = 340,000)
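Homogeneous kinetic assay of primer extension and strand displacement by 10 nM Pol beta, preincubated 15 min at room temperature with compound before 50 nM substrate (final) was added. Read at 0 and 10 min; four-parameter Hill fit.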
Pol kappa inh: DNA polymerase kappa (human) inhibition; Q9UBT6; purified Pol kappa, fluorescent DNA synthesis assay, 10 min; Potency, µM (highest dose often 107 µM), most hits filed as inhibitors; actives 0.53% (n = 400,000); AID 588579
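Readout: fluorescence, taken kinetically at 0 and 10 min. Conditions: 10 nM Pol kappa, 15 min RT compound preincubation, 50 nM substrate final. Controls: enzyme-free buffer wells.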
WRN inhibitor: inhibitors of human WRN helicase | WRN helicase unwinding, fluorescent forked duplex, kinetic | Potency, µM (top dose mostly 114 µM), hits mostly inhibitors | actives 0.46% (n = 360,000); also: nearly all actives have a fitted effect of over 55% in size
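Fluorescence dequenching readout, ex 525 nm/em 598 nm, kinetic mode: forked duplex DNA (100 nM final) with adjacent fluorophore and quencher unwound by WRN (20 nM final) with 2 mM ATP. Compound preincubation 15 min, room temperature.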
PI5P4K alpha inh: PI5P4K alpha (human) kinase inhibition; P48426; PI5P4Kalpha enzyme, ADP-Glo luminescence, 60 min; active compounds read low; max response, %; actives 1.2% (n = 330,000); active = max response of -50% or lower; inconclusive = between -30% and -50%; inactive = -30% or higher; also: value at the top dose of about 77 µM
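Reactions run in 0.038 M HEPES pH 7.4, 0.28 mM EGTA, 0.1% CHAPS and 5% DMSO, with PI5P4Kalpha, substrate, compound and 5 microM ATP final, one hour at room temperature. Readout is ADP-Glo luminescence.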
Pol iota inh: blocks human DNA polymerase iota activity | AID 588590 | Pol iota fluorescent replication assay, 10 min | Potency, µM (top dose mostly 115 µM), most hits filed as inhibitors | actives 1% (n = 390,000) | Q9UNA4
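Fluorescent replication assay read twice, at 0 min and 10 min after adding 50 nM (final) substrate. Enzyme (10 nM) and compounds were first incubated 15 min at room temperature; enzyme-free buffer wells were negative controls.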
POLH inh: blocks human DNA polymerase eta activity. Potency, µM (titrated, usually from 114 µM), hits mostly inhibitors. Q9Y253. recombinant Pol eta, fluorescent DNA replication assay. actives 1.2% (n = 390,000)
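Fluorescent replication assay: 50 nM final substrate added after a 15 min room-temperature compound preincubation with 10 nM enzyme. Signal taken at 0 min and again at 10 min.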
Numbers stand for hits; - = inactive; ? = inconclusive; . = no result given; [ ] = dose if it differs, or a comment. Only some compounds are listed: those with a hit (about 2.8% of all), similar ones and a draw of the others. Unless noted, calls follow the shape of the dose curve; as a rule, active = well fitted curve in the direction sought with a large enough effect; inconclusive = small, poorly fitted or top-dose-only effect, or another doubt; inactive = no such curve, though single readings can be large; an effect the other way counts as inactive or inconclusive.

SMILES	POLB inh	Pol kappa inh	WRN inhibitor	PI5P4K alpha inh	Pol iota inh	POLH inh
CCN1/C(=C/c2ccc3cc(C)ccc3[n+]2CC)Sc2ccc3sccc3c21	.	-	-	-	-	?
Cc1ccc(C)c(NS(=O)(=O)c2ccc3[nH]c(=O)oc3c2)c1	32µM	?	-	?	?	32µM
CN(C)c1ccc(/C=C/C(=O)c2cc(Cl)ccc2O)cc1	-	-	50µM	-	-	?
O=C(c1ccc(COc2ccc(F)cc2)o1)n1cc(Br)cn1	22µM	-	?	.	?	79µM
O=c1c2ccccc2nc2c3ccccc3c(NCc3cccnc3)nn12	-	-	-	-	-	-
CC(=O)Nc1cccc(NC(=O)C(C)N2c3cccc4cccc(c34)S2(=O)=O)c1 (stereo unspecified)	?	-	-	-	-	-
O=C(O)c1ccc(/C=N/Nc2ccc(S(=O)(=O)N3CCCC3)cc2[N+](=O)[O-])cc1	-	-	-	-	-	-
O=C1CN(C(=O)COC(=O)c2ccc(N3CCCCCC3)c([N+](=O)[O-])c2)c2ccccc2N1	?	-	-	-	-	-
COc1cc(NC(=O)CC2C(=O)N(c3cccc(C)c3)C(=O)N2Cc2ccc(F)cc2)cc(OC)c1 (stereo unspecified)	-	-	.	.	-	-
CC(C)(C)c1cc(=O)n(-c2ccccc2)[nH]1	?	-	-	-	7.1µM	?
Cc1cc(C)c2nc3c(c(C(=O)O)c2c1)CCC3	18µM	-	-	-	?	14µM
CNc1nc(-c2ccccc2)[n+](-c2ccc(C)cc2)s1	-	-	50.1µM	-99.1	-	-
COC(=O)CSc1ncnc2scc(-c3ccccc3)c12	-	-	-	-	-	-
Cc1ccc(-n2c(Cl)c(Cl)nc(Cl)c2=O)cc1	-	-	22.4µM	-	-	-
Cc1cc2nc(-c3ccc(SCC(=O)Nc4ccc5c(c4)OCCO5)nc3)[nH]c2cc1C	?	-	-	.	?	-
CC(=O)N1N=C(c2ccc(C)cc2)CC1c1ccco1 (stereo unspecified)	-	-	-	-	-	-
Oc1ccc(Nc2nc(N3CCCC3)c3ccccc3n2)cc1	45µM	?	?	-	?	-
C/[N+]([O-])=C\c1coc2ccccc2c1=O	-	-	-	-	-	-
Cc1ccc(NC(=O)c2cc(NC(=O)/C=C\C(=O)O)ccc2N2CCCCC2)cc1	?	-	-	-69.0	-	-
CCOc1ccc(C(=O)Nc2cccc(NC(=O)c3ccco3)c2)cc1Cl	-	-	.	.	89.1µM	-
Cc1ccc(S(=O)(=O)c2cc3c(=O)n4ccccc4nc3n(Cc3ccco3)c2=N)cc1C	8.9µM	-	-	-	?	-
COc1ccc(S(=O)(=O)Cc2ccc(C(=O)N3CCN(Cc4ccccc4)CC3)o2)cc1	-	-	-	-	-	-
O=[N+]([O-])c1cc(Cl)ccc1Nc1nc(Nc2ccc(Cl)cc2[N+](=O)[O-])nc(N2CCOCC2)n1	.	-	.	.	-	.
COc1ccc2c(=O)c3c(=O)n(Cc4ccco4)c(-c4ccccc4)nc3oc2c1	-	-	-	.	-	-
CCCCN1CCC(=O)C(C(=O)OCC)=C1C(=O)OCC	.	-	-	-	-	-
SMILES	POLB inh	Pol kappa inh	WRN inhibitor	PI5P4K alpha inh	Pol iota inh	POLH inh
COc1cc(OC)cc(C(=O)N2CCN(C(=O)COc3ccc4ccccc4c3)CC2)c1	-	-	-	.	71µM	-
C[C@@H]1C[C@H](OC(=O)[C@@H](O)c2ccccc2)CC(C)(C)N1C	.	-[12 µM]	.	.	.	.
Cc1nc2sc(-c3ccccc3)cc2c(=O)n1-n1cccc1	-	-	-	-	-	-
Cc1ccc(C)c(-c2[nH]c3c(c2-c2c(-n4cccc4)n(C)c(=O)n(C)c2=O)c(=O)n(C)c(=O)n3C)c1	-	-	.	.	-	-
CCOc1cccc(/C(O)=C2/C(=O)C(=O)N(CCOC)C2c2ccco2)c1 (stereo unspecified)	79µM	-	-	-	?	?
COc1ccc(C2C3C=CCC(c4cccc(/C=C/c5ccccc5)c4)C3C(=O)N2Cc2ccccc2)cc1Cl (stereo unspecified)	.	-	.	.	-	.
C#CCNC(=O)C1=C[C@H](c2ccc3c(c2)OCO3)C[C@H](OCCCCO)O1	.	-	-	-	35µM	50µM
C[n+]1cccc(C2C(C#N)=C(N)Oc3c2ccc2ccccc32)c1 (stereo unspecified)	-	-	-	-	-	-
Cc1cccc(C)c1NC(=O)C(c1ccc(-c2ccccc2)cc1)n1c(=O)c(-c2ccco2)nc2ccccc21 (stereo unspecified)	.	.	-	-99	.	.
Cc1ccc(-c2csc(/C(C#N)=C(\O)CCl)n2)cc1	?	-	-	?	?	44.7µM
Cc1ccc(S(=O)(=O)NCC(=O)OCC(=O)c2ccc(Br)s2)cc1	?	-	-	-52	-	?
COC(=O)c1c(NC(=O)C2CC=CCC2C(=O)O)sc(C(N)=O)c1C (stereo unspecified)	-	-	?	-	14.1µM	?
COC(=O)C1=C(C)N=c2s/c(=C/c3ccoc3)c(=O)n2C1c1ccccc1 (stereo unspecified)	50µM	-	-	.	-	-
COc1ccc(S(=O)(=O)N2CCN(CC(=O)c3ccc(O)c(O)c3)CC2)cc1	?	31.6µM	-[11.6 µM]	-	?	?
CS(=O)(=O)c1ccc(C(=O)OCC(=O)Nc2cccnc2Cl)cc1[N+](=O)[O-]	.	-	-	-	?	89.1µM
CCC(=O)Nc1cc2c3c(c1)CCN3C(=O)CC2	-	79µM	-	-	?	-
O=C(/C(=N/N=C/c1ccc(O)c(O)c1O)c1ccccc1)c1ccccc1	3.5µM	-	-	-65	18µM	?
O=C(/C=C1\NC2(CCCC2)Cc2ccccc21)C(=O)N/N=C/c1ccc(O)c(O)c1	2µM	-	?	?	?	11µM
O=C(CSc1nn(-c2ccc(F)cc2)c(=S)s1)NC(=O)NCc1ccco1	44.7µM	-	-	.	?	-
COc1cccc(CNC(=O)c2nnn(CC(=O)Nc3ccc4c(c3)OCO4)c2N)c1	?	-	-	-	-	-
Nc1cc(Cl)ccc1N1CCCCC1	-	-	-	-	-	-
Cc1ccc(/C=c2\sc3nc(-c4ccco4)nn3c2=O)o1	28µM	28µM	56µM	-69	?	3.5µM
O=C1c2cc(CO)cc(O)c2C(=O)c2c(O[C@@H]3OC(CO)[C@@H](O)[C@@H](O)[C@@H]3O)cccc21 (stereo partly specified)	.	-	-	-	-	-
CC1(C(=O)Nc2ccc3c(c2)OCO3)CCN1C(=O)CCc1ccc(Cl)cc1Cl (stereo unspecified)	.	.	-	-	.	.
O=C(Nc1nc2ccccc2[nH]1)c1ccc(F)cc1	-	-	-	.	-	-
O=C(NCc1ccco1)c1ccc(-c2csnn2)cc1	10µM	-	-	-	?	-
C[n+]1cccc2ccc3c(c21)OC(N)=C(C#N)C3c1ccccc1 (stereo unspecified)	-	-	-	-	17.8µM	-
O=C(Nc1nccs1)c1ccc2ccccc2c1	-	-	-	-	-	-

High-throughput results from PubChem BioAssay.
